In the library only some 14% were active in any assay of this set; here they are far more common.
LmPK inh – blocks Leishmania mexicana pyruvate kinase activity. 290,000 compounds, 0.37% hits. Potency, µM (doses to about 57.5 µM), actives largely listed as inhibitors. purified LmPK, Kinase-Glo ATP luminescence, 1 h. Q27686
Target sequence (Q27686 whole entry, looked up): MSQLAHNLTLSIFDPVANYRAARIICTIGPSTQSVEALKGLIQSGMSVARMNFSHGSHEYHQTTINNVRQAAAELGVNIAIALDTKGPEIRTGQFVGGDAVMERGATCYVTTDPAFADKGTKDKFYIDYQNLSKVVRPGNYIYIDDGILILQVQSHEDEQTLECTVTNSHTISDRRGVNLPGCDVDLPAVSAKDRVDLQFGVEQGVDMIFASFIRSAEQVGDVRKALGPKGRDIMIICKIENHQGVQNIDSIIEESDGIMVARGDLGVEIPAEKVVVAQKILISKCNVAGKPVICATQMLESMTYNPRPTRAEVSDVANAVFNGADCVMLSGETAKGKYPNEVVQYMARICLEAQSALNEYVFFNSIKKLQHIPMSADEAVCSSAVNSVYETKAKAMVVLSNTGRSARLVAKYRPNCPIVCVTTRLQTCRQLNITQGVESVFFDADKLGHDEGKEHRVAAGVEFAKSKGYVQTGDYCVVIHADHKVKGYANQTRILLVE
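0.1 nM LmPK, 0.5 mM PEP, 0.1 mM ADP; 50 mM imidazole pH 7.2, 7 mM MgCl2, 50 mM KCl; 1 h RT. Kinase-Glo luminescence readout, normalized to no-enzyme (full inhibition) and uninhibited wells.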
Cycloheximide cs – counter-screen for Shiga toxin inhibitors: cycloheximide protein synthesis inhibition | max response, % | cell reporter, cycloheximide protein synthesis inhibition counterscreen | 300,000 compounds, 12% hits | AID 2314; in the data active = max response mostly above about 13%, no sharp cut-off; inactive = mostly below about 14%; also: read at 38.3 µM for the half of the compounds with a filed dose
FBPA Giardia inh – blocks Giardia fructose-bisphosphate aldolase activity; purified Giardia FBPA; A8B2U2; 290,000 compounds, 0.71% hits; Potency, µM (series often up to 59.6 µM), actives largely listed as inhibitors; also: nearly all actives have a fitted effect of over 55% in size
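40 nM FBPA preincubated 10 min at RT with compound (up to 57.5 uM final), then substrate plus GAPDH/TPI/NAD/arsenate coupling and diaphorase/resazurin added. Fluorescence read after 20 min at RT, 525/598 nm.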
Shiga toxin inh – Shiga toxin inhibition | Vero cells, Shiga toxin protein synthesis inhibition reporter | inhibition, % at 38.7 µM | 290,000 compounds, 9.2% hits; in the data active = inhibition mostly above about 28%, no sharp cut-off; inactive = mostly below about 43%
NS1 inh – influenza NS1 inhibition | Potency, µM (highest dose often 46.1 µM) | 270,000 compounds, 0.4% hits | AID 2326; calls by dose curve; also: actives are rising curves; nearly all actives have a fitted effect of over 50% in size
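Read-out: OD600 growth recovery of NS1-expressing budding yeast. Cells grown overnight at 30C in -URA glucose medium, washed, resuspended and diluted 1:100 in 2% galactose assay medium, pH 6.0. Same strain lacking NS1 served as positive control.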
Hits are given with their value; - = inactive; ? = inconclusive; . = no result given; + = active, no number; [ ] = remark or other dose. Unless noted, calls follow the shape of the dose curve; as a rule, active = well fitted curve in the direction sought with a large enough effect; inconclusive = small, poorly fitted or top-dose-only effect, or another doubt; inactive = no such curve, though single readings can be large; an effect the other way counts as inactive or inconclusive.

SMILES	LmPK inh	Cycloheximide cs	FBPA Giardia inh	Shiga toxin inh	NS1 inh
Cc1ccc(OCCC(=O)O)cc1	-	-	-	-	-
Cc1nc2cnc(N3CCOCC3)nc2n(C2CC2)c1=O	.	.	-	.	.
CC(C)(C)n1cnc2cc(NC(=O)c3ccc(Cl)cc3)ccc21	-	33	-	92	-
NC(=O)CC(NC(=O)c1cccc(Br)c1)c1ccc(NC2CCCCCCCCCCC2)c([N+](=O)[O-])c1 (stereo unspecified)	-	-	-	-	-
N/C(=N\OC(=O)Cc1ccc(-c2ccccc2)cc1)c1ccccn1	-	36	-	72	-
Cc1ccc(N/C=C(\C#N)c2ccc(OCCCF)cc2)cc1	-	-	-	-	-
CC[C@@H](C)[C@H](NC(=O)OC(C)(C)C)c1nnc(S(=O)(=O)Cc2cc(C)ccc2C)o1	-	18	-	-	-
COc1ccc(C(=O)O/N=C2\CCS(=O)(=O)c3sccc32)cc1	-	-	-	-	-
O=c1[nH]c(=S)[nH]c(O)c1N=Nc1ccc(SC(F)F)cc1	-	33	-	-	-
Cc1cccc2nc3c(nc12)CCCC3	-	-	-	-	-
O=C(Nc1ccc(N2CCCC2=O)cc1)c1cccc(F)c1	?	39	-	76	-
CS(=O)(=O)N1CCc2cc(C(=O)NC3CC3)ccc21	-	-	-	-	.
COc1ccc(NC(=O)c2ccc3c(c2)OCO3)cc1[N+](=O)[O-]	-	31	-	60	-
CC1=NN(c2ccccc2)C(=O)C1/C=C1/NC(=S)NC1=O (stereo unspecified)	-	-	-	-	-
O=C(c1cnccn1)N1CCC[C@@]2(CCN(Cc3nccs3)C2)C1	.	.	-	.	.
CCn1c(=O)c2sccc2n(Cc2cccc(C)c2)c1=O	-	-	-	-	-
CCCC(=O)Nc1ncnc2c1ncn2C1OC2COP(=O)(O)OC2C1OC(=O)CCC (stereo unspecified)	.	.	-	.	.
COC(=O)C/C=C\[C@@H](C)[C@@H](/C=N\OC[C@@H]1O[C@H](c2ccccc2)C=C[C@@H]1Oc1ccc(OC)cc1)OC	.	.	-[12.9 µM]	.	.
Clc1ccccc1/C=C/c1nc(-c2ccccn2)no1	4µM	-	-	-	-
COc1cc(C(=O)N/N=C(\C)c2ccccn2)cc(OC)c1OC	-	-	.	-	-
CCN(CC)S(=O)(=O)c1ccc2oc(Nc3ccccc3)nc2c1	-	30	-	79	-
CCOc1cc(Br)c(CN2C(=O)NC3(CCCCCC3)C2=O)cc1OCC	-	-	-	-	-
CCCNC(=O)C1CC(=O)N(c2ccc(OCc3ccc(Cl)cc3)cc2)C1 (stereo unspecified)	-	27.1	-	.	-
CC(=O)Nc1cccc(-c2csc(Nc3ccc(C)cn3)n2)c1	-	69.0	-	97.6	-
Cc1cc(/C=C(/C#N)C(=O)Nc2ccccc2)c(C)n1-c1cccnc1	-	42.8	.	-	-
SMILES	LmPK inh	Cycloheximide cs	FBPA Giardia inh	Shiga toxin inh	NS1 inh
CC(C)Cc1ccc(/C=C/C(=O)N2CCCCC2)cc1	-	43	-	67	.
O=C(COc1ccccc1Cl)Nc1ccc2c(c1)OCCO2	-	45.4	-	86.7	-
CCc1c(C)nc(Nc2nc(C)c3ccc(OC)cc3n2)[nH]c1=O	-	-	-	-	-
O=[N+]([O-])c1cc(-c2cnc3ccccc3n2)ccc1Oc1ccc(Cl)cc1	-	38	-	39	-
Cc1ccc(-c2nc(N)sc2-c2ccc(C)cc2)cc1	-	-	-	-	.
Cc1cc(N=Nc2c(O)c3ccccc3[nH]c2=O)ccc1N=Nc1ccc(C(=O)N(C)C)cc1	-	-	-	-	-
Oc1oc(-c2ccccc2)nc1/C=N/c1ccccn1	-	-	-	-	-
COc1cc2oc(=O)cc(-c3ccc(-c4ccc(N(C)C)cc4)cc3)c2c(OC)c1OC	.	64.4	-	+	.
CC(=O)C1=C(C)OC(N)=C(C#N)C1c1cccc2ccccc12 (stereo unspecified)	-	-	19.9µM	-	-
Cc1ccc(C(=O)Oc2ccc3c(c2)ncn3C)cc1	-	49	-	99	-
CCOC(=O)Nc1ccc2c(CNC(C)c3ccccc3OC)cc(=O)oc2c1 (stereo unspecified)	-	-	-	-	-
COc1ccc(N=C2SCC(c3ccc(C)cc3)=NN2CCO)cc1	-	-	-	-	-
CN(C)c1ccc(-c2nnc(-c3ccccc3F)o2)cc1	-	28.4	-	59.5	-
CC(=O)c1c(C)[nH]c(C(=O)NCCc2c[nH]c3ccccc23)c1C	-	39	-	41	-
C/C(=N\NC(=S)Nc1ccc(F)cc1)C1CC1	-	29	-	-	-
CC(=O)Nc1ccc2nc(-c3cccn3C)[nH]c2c1	-	16.7	-	.	-
O=c1[nH]c2ccc(S(=O)(=O)N3CCN(S(=O)(=O)c4c(F)cccc4F)CC3)cc2[nH]c1=O	.	-	.	-	.
Cc1ccccc1NC(=O)CC1SC(=O)N(c2ccccc2)C1=O (stereo unspecified)	-	47	-	64	?
